Results filed as inconclusive are left out. Activity calls are given as the source filed them. The call rests on the fitted dose curve; in most records, active means well fitted curve in the direction sought with a large enough effect; inconclusive means small, poorly fitted or top-dose-only effect, or another doubt; inactive means no such curve, though single readings can be large or run the other way.
On the % scale 0 is the no-effect control and ±100 the full control effect.

A short description of this experiment: qHTS Assay for Identifying Gametocytocidal Compounds (AID 743244).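 Further: actives lower the fluorescent signal which means gametocytes are killed.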 The following applies: P. falciparum 3D7 stage III-V gametocytes, alamarBlue, 72 h; max response: hits give low values. In a few lines: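 Fluorescence at Ex 525/Em 598 nm, recorded 24 h after alamarBlue addition, reports residual metabolic activity of 3D7 gametocytes (stages III–V) following 72 h compound exposure at 37 °C, 5% CO2.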
(In qHTS, concentration-response curves come from the screen itself.)
Take `O=C(O)Cn1c(C(=O)Nc2nc(-c3ccccc3Cl)cs2)cc2ccccc21`: the max response is 1.71% (inactive).
On to `CCOc1cc(NC(C)=O)ccc1C(=O)OC`, for which the max response is 7.76% (inactive).
Consider `O[C@@H]1CO[C@H]2[C@@H]1OC[C@@H]2O`, for which the max response is -6.28% (inactive).
For `C[N+](C)(C)CC[N+]1(C)Cc2c(Cl)c(Cl)c(Cl)c(Cl)c2C1` the value was -6.87% (inactive).
As for `CCN1CC(CCN2CCOCC2)C(c2ccccc2)(c2ccccc2)C1=O` (stereo not drawn), the figure is 3.23% (inactive); as for `O=c1[nH]c2cc(C(F)(F)F)c(N3CCOCC3)cc2n(CP(=O)(O)O)c1=O`, 2.6% (inactive).
Take `COc1ccc2cc(CCC(C)=O)ccc2c1`: the max response is -1.38% (inactive).
Take `CCN(CC)CCc1nc(-c2ccccc2)no1`: the max response was 1.91% (inactive).
`CCOC(=O)c1cccnc1`: the max response is 2.39% (inactive).
On to `O=C(O)COC(=O)Cc1ccccc1Nc1c(Cl)cccc1Cl`, for which the max response is 5.55% (inactive).
With `CCc1cccc(CC)c1NC(=O)CN(CC(=O)O)CC(=O)O`, the max response is 12.1% (inactive).
As to `CCCCCC(C)N` (stereo not drawn), the max response was 7.89% (inactive).
As to `NS(=O)(=O)c1cc(C2(O)NC(=O)c3ccccc32)ccc1Cl` (stereo not drawn), the max response is 0.268% (inactive).
As for `COC(=O)N/N=C/c1c[n+]([O-])c2ccccc2[n+]1[O-]`, the figure is 5.03% (inactive); as for `C[C@@H]1O[C@@H](OC[C@H]2O[C@@H](Oc3c(-c4ccc(O)c(O)c4)oc4cc(O)cc(O)c4c3=O)[C@H](O)[C@@H](O)[C@@H]2O)[C@H](O)[C@H](O)[C@H]1O`, 3.71% (inactive); as for `CC(=O)N(CC(O)CO)c1c(I)c(C(=O)NCC(O)CO)c(I)c(C(=O)NCC(O)CO)c1I` (stereo not drawn), -11.4% (inactive).
On to `O=c1[nH]cnc2nc[nH]c12`, for which the max response was -7.32% (inactive).
As to `O=c1[nH]c(=O)n([C@H]2C[C@H](O)[C@@H](CO)O2)cc1I`, the max response was 3.28% (inactive).
